The values below come from article PMC8384837, “Expanding the binding specificity for RNA recognition by a PUF domain”.

Test in all cases: yeast three-hybrid, YBZ-1, SC-Leu-His + 0.5 mM 3-AT, 4 days
Common to all, as to settings: tags: N-Gal4 AD-HA kept; label: inside an RPR1-promoter hybrid RNA with tandem MS2 sites; ssRNA

One experiment addresses PUM1 PUF domain R4-SNA (Homo sapiens, UniProt Q14671 828-1176, N971S;H972N;Q975A). Summed up:
(§1)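 Pumilio-1 PUF domain libraries, randomized (NNK) at the three base-contacting residues of each repeat, were co-expressed with matching RNA elements from a centromeric plasmid in strain YBZ-1 (LexA–MS2 coat fusion, HIS3 reporter). Transformants were plated on SC-Leu (input) and SC-Leu-His + 0.5 mM 3-AT (selection) for four days, and repeat regions were PCR-amplified and Illumina-sequenced. The interaction score is the log2 change in variant frequency from input to selection, with pseudocount 1 where absent.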

The target of the next experiment is PUM1 PUF domain R3-WWD (Homo sapiens, UniProt Q14671 828-1176, C935W;R936W;Q939D). Summed up: as §1
The target in the next experiment is T1, PUM1 PUF domain R6-FWG (Homo sapiens, UniProt Q14671 828-1176, N1043F;Y1044W;Q1047G).
T1 sequence: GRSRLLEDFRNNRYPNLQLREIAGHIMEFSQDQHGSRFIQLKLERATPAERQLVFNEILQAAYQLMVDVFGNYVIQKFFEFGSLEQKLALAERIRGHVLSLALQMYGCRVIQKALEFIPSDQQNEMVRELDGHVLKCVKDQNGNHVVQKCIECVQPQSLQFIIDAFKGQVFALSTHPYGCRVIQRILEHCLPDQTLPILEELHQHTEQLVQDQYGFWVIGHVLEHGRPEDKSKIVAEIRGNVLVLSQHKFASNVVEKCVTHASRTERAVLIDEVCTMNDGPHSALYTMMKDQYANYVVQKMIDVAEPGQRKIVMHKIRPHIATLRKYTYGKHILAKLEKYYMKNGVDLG
Put shortly:
as §1

Another experiment addresses T2, PUM1 PUF domain R6-PFE (Homo sapiens, UniProt Q14671 828-1176, N1043P;Y1044F;Q1047E).
T2 sequence: T1 sequence with F216P, W217F, G220E
Put shortly:
as §1

In the next experiment the target is PUM1 PUF domain R5-KSI (Homo sapiens, UniProt Q14671 828-1176, C1007K;R1008S;Q1011I). Summed up:
as §1

Another experiment has as its target PUM1 PUF domain R5-KFR (Homo sapiens, UniProt Q14671 828-1176, C1007K;R1008F;Q1011R). Put shortly:
as §1

The next experiment addresses PUM1 PUF domain R5-DYD (Homo sapiens, UniProt Q14671 828-1176, C1007D;R1008Y;Q1011D). Put shortly:
as §1

The target in another experiment is PUM1 PUF domain R7-KCQ (Homo sapiens, UniProt Q14671 828-1176, S1079K;N1080C;E1083Q). Summed up:
as §1

The target of another experiment is PUM1 PUF domain R7-ENS (Homo sapiens, UniProt Q14671 828-1176, S1079E;E1083S). Summed up:
as §1

The next experiment has as its target PUM1 PUF domain R4-QFL (Homo sapiens, UniProt Q14671 828-1176, N971Q;H972F;Q975L). Summed up:
as §1

Where a chain is given by its changes, count along the chain named.

For “GGCUAGAACUAGUGGAUCCCCCGGCGCCCGGCGGCUCGAGCCCGGGUAAGUGUACAUAGUCUGCAUGCCGCCGGGCGCCAUGCCUGCAGGUCGACUCUAGAAAACAUG”, in the experiment with PUM1 PUF domain R4-SNA, the binding signal is 3.14 log2 enrichment (interaction score).

As to “GGCUAGAACUAGUGGAUCCCCCGGCGCCCGGCGGCUCGAGCCCGGGUAAGUGUAAGUAGUCUGCAUGCCGCCGGGCGCCAUGCCUGCAGGUCGACUCUAGAAAACAUG”, the binding signal with PUM1 PUF domain R3-WWD was 5.41 log2 enrichment (interaction score).

With “GGCUAGAACUAGUGGAUCCCCCGGCGCCCGGCGGCUCGAGCCCGGGUAAGUGAAAAUAGUCUGCAUGCCGCCGGGCGCCAUGCCUGCAGGUCGACUCUAGAAAACAUG”, the binding signal with PUM1 PUF domain R6-FWG was 2.45 log2 enrichment (interaction score).

For the sequence “GGCUAGAACUAGUGGAUCCCCCGGCGCCCGGCGGCUCGAGCCCGGGUAAGUGGAAAUAGUCUGCAUGCCGCCGGGCGCCAUGCCUGCAGGUCGACUCUAGAAAACAUG”, the binding signal with PUM1 PUF domain R6-PFE is 2.11 log2 enrichment (interaction score).

As to “GGCUAGAACUAGUGGAUCCCCCGGCGCCCGGCGGCUCGAGCCCGGGUAAGUGUCAAUAGUCUGCAUGCCGCCGGGCGCCAUGCCUGCAGGUCGACUCUAGAAAACAUG”, the binding signal with PUM1 PUF domain R5-KSI was 3.85 log2 enrichment (interaction score); with PUM1 PUF domain R5-KFR, 5.4 log2 enrichment (interaction score); in the experiment with PUM1 PUF domain R5-DYD, 5.78 log2 enrichment (interaction score).

Regarding “GGCUAGAACUAGUGGAUCCCCCGGCGCCCGGCGGCUCGAGCCCGGGUAAGUUUAAAUAGUCUGCAUGCCGCCGGGCGCCAUGCCUGCAGGUCGACUCUAGAAAACAUG”, the binding signal with PUM1 PUF domain R7-KCQ was 2.98 log2 enrichment (interaction score); in the experiment with PUM1 PUF domain R7-ENS, 4.45 log2 enrichment (interaction score).

As to “GGCUAGAACUAGUGGAUCCCCCGGCGCCCGGCGGCUCGAGCCCGGGUAAGUCUAAAUAGUCUGCAUGCCGCCGGGCGCCAUGCCUGCAGGUCGACUCUAGAAAACAUG”, the binding signal with PUM1 PUF domain R7-KCQ was 4.46 log2 enrichment (interaction score).

Take “GGCUAGAACUAGUGGAUCCCCCGGCGCCCGGCGGCUCGAGCCCGGGUAAGUGUUAAUAGUCUGCAUGCCGCCGGGCGCCAUGCCUGCAGGUCGACUCUAGAAAACAUG”: in the experiment with PUM1 PUF domain R5-KFR, the binding signal was 4.62 log2 enrichment (interaction score).

Take “GGCUAGAACUAGUGGAUCCCCCGGCGCCCGGCGGCUCGAGCCCGGGUAAGUGUAAAUAGUCUGCAUGCCGCCGGGCGCCAUGCCUGCAGGUCGACUCUAGAAAACAUG”: the binding signal with PUM1 PUF domain R5-KFR was 4.71 log2 enrichment (interaction score); with PUM1 PUF domain R5-DYD, 1.97 log2 enrichment (interaction score); in the experiment with PUM1 PUF domain R4-SNA, 1.52 log2 enrichment (interaction score); with PUM1 PUF domain R6-FWG it was 3.61 log2 enrichment (interaction score).

As to “GGCUAGAACUAGUGGAUCCCCCGGCGCCCGGCGGCUCGAGCCCGGGUAAGUGUAUAUAGUCUGCAUGCCGCCGGGCGCCAUGCCUGCAGGUCGACUCUAGAAAACAUG”, the binding signal is 4.92 log2 enrichment (interaction score) with PUM1 PUF domain R4-QFL and 4.15 log2 enrichment (interaction score) with PUM1 PUF domain R4-SNA.
